Compound activity as filed in PubChem.
FMDV antiviral – High Throughput Screening for Foot and Mouth Disease Virus Antivirals | AID 1159524, 2015 | actives 1.2% (n = 410,000) | FMDV antiviral cell-based qHTS | Potency, µM (series often up to 57.9 µM), hits mostly inhibitors; calls by dose curve; tested in HEK293T cells; also: read-out not given here; nearly all actives have a fitted effect of over 45% in size
HCMV inh – qHTS Assay for inhibitors of the human cytomegalovirus (HCMV) | HFF cells, HCMV-luciferase reporter, 72 h; active compounds read low | activity change, negative = inhibition, % at 57.5 µM | actives 4.5% (n = 410,000); in the data active = activity change below about -60%; inconclusive = no clear call, values can overlap the other calls; inactive = above about -39%
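After 16 h attachment at 37C, HFF cells received test compound and HCMV-luciferase (1 PFU/cell); reporter luminescence read 72 h later, data normalized against buffer-only and known inhibitor Salinomycin.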
Vaccinia Venus – qHTS for Stage-Specific Inhibitors of Vaccinia Orthopoxvirus: Venus Reporter Primary qHTS | Vaccinia virus Venus reporter expression, fluorescence | Potency, µM (series often up to 36.5 µM), hits mostly inhibitors | actives 0.46% (n = 330,000) | AID 720580, 2013; calls by dose curve; tested in A549 cells; also: nearly all actives have a fitted effect of over 30% in size
HCV inhibitor – qHTS Assay for Inhibitors of Hepatitis C Virus (HCV). Huh7.5.1 HCVcc-Cre infection, luciferase reporter, 44 h. Potency, µM (doses to about 41.8 µM), hits mostly inhibitors. actives 3.4% (n = 340,000). AID 651820, 2012; active = well fitted inhibition curve with a large enough effect; inconclusive = small, poorly fitted or top-dose-only effect, or another doubt; inactive = no such curve, though single readings can be large or run the other way
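After 44 h co-culture of compound, cells and HCVcc-Cre (~0.5 moi), substrate is added for 15 min at room temperature and luciferase measured over 15 sec. Cells were seeded at 1,000/well and pre-cultured 4 h.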
Vaccinia mCherry – qHTS for Stage-Specific Inhibitors of Vaccinia Orthopoxvirus: mCherry Reporter Primary qHTS. Vaccinia virus mCherry reporter infection, fluorescence. Potency, µM (doses to about 36.5 µM), actives largely listed as inhibitors. actives 0.63% (n = 310,000). AID 720579, 2013; calls by dose curve; tested in A549 cells; also: nearly all actives have a fitted effect of over 35% in size
Large screens that a line does not name were inactive; ! = not active in a repeat. Shown are actives, neighbours in structure and some others; about 7.3% of the full set was active somewhere.

CC(=O)NCc1nc2cccnc2n1Cc1ccccc1	none (no result: HCV inhibitor)
O=C(NC(Cc1c[nH]c2ccccc12)C(=O)N/N=C/c1cccnc1)c1cccs1 (configuration not stated)	HCMV inh -77.7
c1ccc(Nc2cc(-c3ccoc3)ncn2)cc1	none (no result: HCMV inh, Vaccinia Venus, HCV inhibitor, Vaccinia mCherry)
O=C(Nc1ccc2oc(-c3cccc(F)c3)nc2c1)c1ccc2ccccc2c1	none (no result: HCV inhibitor)
Cn1cccc1-c1nc2ccc(NC(=O)c3ccccc3)cc2[nH]1	HCV inhibitor inconclusive
O=S(=O)(c1ccc2c(c1)C(=NO)c1cc(S(=O)(=O)N3CCCCC3)ccc1-2)N1CCCCC1	FMDV antiviral inconclusive, HCMV inh -101.7, Vaccinia Venus 1.41µM, HCV inhibitor 5.01µM, Vaccinia mCherry 1.78µM
CCN1/C(=C/c2ccc3cc(C)ccc3[n+]2CC)Sc2cc(C)c(C)cc21	FMDV antiviral inconclusive, HCMV inh -100.0, HCV inhibitor 1.12µM, Vaccinia mCherry inconclusive
CCc1cc(=O)oc2c(C)c(OS(C)(=O)=O)ccc12	none
CN1C(=O)/C(=C/c2cccc(Cl)c2)Sc2ccc(C(=O)N3CCOCC3)cc21	HCMV inh inconclusive, HCV inhibitor 11.2µM (no result: Vaccinia Venus, Vaccinia mCherry)
CC12CCC(=O)C=C1CCC1C2C(O)CC2(C)C1CCC21OCC1=O (configuration not stated)	HCMV inh -91.9
COc1ccc(CCNC(=O)C(=O)NCC2CCCN2S(=O)(=O)c2ccccc2)cc1OC (configuration not stated)	FMDV antiviral 22µM, HCV inhibitor inconclusive
CCN(CC)c1ccc(Nc2nc(N3CCOCC3)c3ccccc3n2)cc1	FMDV antiviral inconclusive, HCMV inh -96, HCV inhibitor 4.5µM (no result: Vaccinia Venus, Vaccinia mCherry)
CCc1cc2c(=O)c(-c3ccc4c(c3)OCCO4)c(C)oc2cc1OS(C)(=O)=O	FMDV antiviral inconclusive, HCMV inh -63, Vaccinia Venus inconclusive, HCV inhibitor inconclusive, Vaccinia mCherry inconclusive
Cc1nc(N2CCCC2)c2c(C(=O)N3CCN(c4cc(Cl)ccc4C)CC3)c(C)oc2n1	none (no result: HCV inhibitor)
O=c1cc(-c2ccccc2Br)[nH]c2ccccc12	HCMV inh -89.8 (no result: FMDV antiviral, Vaccinia Venus, HCV inhibitor, Vaccinia mCherry)
CCOC(=O)C1CCCN(C(=O)c2cccc(S(=O)(=O)N(C)c3c(C)n(C)n(-c4ccccc4)c3=O)c2)C1 (configuration not stated)	HCMV inh -98.6
CSc1ccc(-c2cc(=O)c3ccccc3o2)cc1	HCMV inh -72, HCV inhibitor inconclusive
CN(C)c1ccc(/C=C2/CCc3ccccc32)cc1	none (no result: FMDV antiviral, HCMV inh, HCV inhibitor)
CCOc1ccc(C2CC(c3cccc(OC)c3OC)n3nnnc3N2)cc1Cl (configuration not stated)	HCV inhibitor 11.2µM
Clc1ccccc1CN1CCC(Cc2ccccc2)CC1	HCMV inh -101
COc1ccccc1NC(=O)COc1ccc(CO)cc1Cl	HCV inhibitor 10µM (no result: Vaccinia mCherry)
CCOc1ccc(NC(=O)C(=O)NCC(c2cccnc2)N2CCc3ccccc32)cc1 (configuration not stated)	FMDV antiviral 11µM, HCMV inh -66 (no result: HCV inhibitor)
CCCCC(=O)Nc1cccc(NC(=O)c2cccc(Br)c2)c1	HCV inhibitor 11µM (no result: Vaccinia Venus, Vaccinia mCherry)
N#Cc1c2n(c3c(=S)nc[nH]c13)CCCCC2	HCMV inh -75 (no result: Vaccinia mCherry)
Cc1ccc(NC(=S)NCCc2ccccc2)c(C)c1	HCMV inh inconclusive, HCV inhibitor inconclusive
CCC(=O)N1CCN(c2nc(-c3ccc(Cl)cc3)cs2)CC1	HCMV inh inconclusive, Vaccinia Venus inconclusive, HCV inhibitor inconclusive, Vaccinia mCherry inconclusive
COCCn1c(=O)c(C)nc2cncnc21	none (no result: HCMV inh, Vaccinia Venus, HCV inhibitor, Vaccinia mCherry)
COc1ccc(OC)c(Nc2cc(C)nc3ccccc23)c1	FMDV antiviral inconclusive, HCV inhibitor inconclusive (no result: Vaccinia Venus, Vaccinia mCherry)
O=C(O)c1ccc(O)c2ncccc12	none (no result: Vaccinia Venus, HCV inhibitor, Vaccinia mCherry)
COc1cc(OC)c(NC(=O)C2=C(C)C(=O)OC23CCN(C(C)=O)CC3)cc1Cl	none (no result: HCV inhibitor)
O=C(Nc1ccc(S(=O)(=O)N2C[C@@H]3C[C@@H](C2)c2cccc(=O)n2C3)cc1)c1ccc(F)cc1	HCV inhibitor inconclusive
CCOc1ccccc1Nc1nc(-c2ccc(C)cc2)c(CC(=O)O)s1	none (no result: HCV inhibitor)
COc1cccc(/C=N/NC(=O)c2cnccn2)c1O	Vaccinia mCherry 4.5µM
O=C(NC1CCCCC1)C(=O)c1ccccc1F	none (no result: FMDV antiviral, Vaccinia Venus, HCV inhibitor, Vaccinia mCherry)
COc1ccc(/C=C/C(=O)N2CCc3c(cnc(C)c3CNC(=O)c3ccsc3)C2)cc1OC	none (no result: HCMV inh, HCV inhibitor)
CCN1CCN(C(=O)c2ccc(COc3cccc(Cl)c3)o2)CC1	HCMV inh -69, HCV inhibitor inconclusive
COc1ccc(CN2CCOc3ccc(CN4CCC(Oc5cccnc5)CC4)cc3C2)c(F)c1	FMDV antiviral inconclusive (no result: HCMV inh, HCV inhibitor)
Cc1cc2nc(-c3ccc(SCC(=O)N4CCc5ccccc54)nc3)[nH]c2cc1C	HCV inhibitor 5µM (no result: FMDV antiviral)
O=S1(=O)c2ccccc2N(Cc2cccc(F)c2)c2ccccc21	none (no result: HCV inhibitor)
COc1ccc(OC)c2c1sc(=NC(=O)C(C)(C)C)n2C	Vaccinia Venus inconclusive, HCV inhibitor 10µM, Vaccinia mCherry inconclusive
Clc1ccc(OCCCN2CCCCC2)c(Br)c1	HCV inhibitor inconclusive
CC(C)OC(=O)CC(=O)CSc1nc(-c2ccc(F)cc2)cc(-c2ccccc2)c1C#N	HCMV inh -62, HCV inhibitor inconclusive
CCOC(=O)CSC1=C(C#N)C(=O)NC(c2ccc(OC)c(OC)c2)S1 (configuration not stated)	FMDV antiviral 28.2µM
CCNc1ncc2nc(-c3ccc(Cl)cc3)c(=O)n(CCC#N)c2n1	none (no result: HCMV inh, Vaccinia Venus, HCV inhibitor, Vaccinia mCherry)
Cc1ccc(-c2nnc(N3CCCCC3)c3ccccc23)cc1	HCMV inh -61, HCV inhibitor inconclusive (no result: Vaccinia Venus, Vaccinia mCherry)
Cc1cc(NC(=O)OC(C)(C)C)c(-n2nnnc2C(C(=O)c2ccc3c(c2)OCO3)N2CCCCC2)cc1C (configuration not stated)	none (no result: FMDV antiviral, Vaccinia Venus, HCV inhibitor, Vaccinia mCherry)
C=CCn1c(CSc2ccccc2[N+](=O)[O-])n[nH]c1=S	none
CCOC(=O)c1c(NC(=O)c2ccc(S(=O)(=O)N(C)C3CCCCC3)cc2)sc2c1CCN(C(C)C)C2	none (no result: HCV inhibitor)
O=C(CC(NC(=O)C(F)(F)F)c1ccccc1)Nc1nnc(CCc2ccccc2)s1 (configuration not stated)	HCMV inh -64.7
CC(=O)Nc1nc(C)c(-c2csc(Nc3ccc(O)cc3)n2)s1	HCV inhibitor 10µM (no result: HCMV inh, Vaccinia Venus, Vaccinia mCherry)
COc1ccc(CCNC(=O)CSc2cn(Cc3ccccc3)c3ccccc23)cc1OC	FMDV antiviral inconclusive, HCV inhibitor 11µM
Cc1cccc2nc(-c3cccnc3)c(NCCC(C)C)n12	none
COc1cc(NC(=O)C2CCN(S(=O)(=O)c3c(C)noc3/C=C/c3ccccc3F)CC2)cc(OC)c1OC	none (no result: HCV inhibitor)
Cc1cnc(SCc2ccccn2)nc1C1CCCN(Cc2ccsc2)C1 (configuration not stated)	none (no result: HCMV inh, HCV inhibitor)
c1cncc(Nc2nc(-c3ccncc3)cs2)c1	HCV inhibitor inconclusive (no result: Vaccinia Venus, Vaccinia mCherry)
CCN1CCN(C(=O)c2cc3c(s2)-c2ccccc2S(=O)(=O)C3)CC1	none
